Screening data as filed in PubChem BioAssay.
A selection: hits, their analogues and other compounds. The true share with any hit is near 21%.
ELG1 repair inh – ELG1-dependent DNA repair inhibition. HEK293T ELG1-luciferase reporter, luminescence, 16 h; DNA damage induced by 5-fluorouridine. Potency, µM (top dose mostly 46.1 µM), inactives show top-dose activity change, negative = inhibition, usual class: inhibitors. actives 2.3% (n = 330,000). AID 504467; further: potency means the concentration at half of the fitted maximal effect; nearly all actives have a fitted effect of over 55% in size
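Overnight (16 hr) co-exposure of 2,000 cells/well to 5-fluorouridine and compound at 37 °C preceded detection. Luciferase was quantified via ONE-Glo luminescence; loss of signal denotes inhibition.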
VP16 counter – Gal4-VP16 reporter inhibition counter-screen; Drosophila S2 Gal4-VP16 UAS-luciferase, luminescence, 20 h; Potency, µM (doses to about 53.6 µM), for inactives: top-dose activity, negative = inhibition, hits mostly inhibitors; actives 3.5% (n = 310,000);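 further: Gal4-VP16 expression switched on by copper sulfate through the metallothionein promoter; potency means the concentration at half of the fitted maximal effect; nearly all actives have a fitted effect of over 50% in size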
TDP1 cell CPT – DT40-hTDP1 cell growth loss with CPT; AID 686979; Potency, µM (doses to about 46.2 µM), for the others: top-dose activity change, negative = growth inhibition, usual class: inhibitors; chicken DT40 Tdp1-/-;hTDP1 cells + 20 nM CPT, ATP luminescence, 48 h; actives 12% (n = 420,000); further: potency means the concentration at half of the fitted maximal effect; nearly all actives have a fitted effect of over 55% in size
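Chicken DT40 Tdp1-/- cells complemented with human TDP1, 400 cells/well, exposed to compounds plus 20 nM camptothecin for at least 48 h at 37 C; viability read as ATP content by CellTiter-Glo luminescence.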
IL1B secr inh – inflammasome signaling inhibition, IL-1 beta readout; activity change, % at 57.5 µM; THP-1 LPS/ATP IL-1B secretion, AlphaLISA, 16 h; stronger effect = lower value; actives 4.7% (n = 360,000); in the data active means activity change below about -50%; inconclusive means mostly about -30% to -49%
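THP-1 cells pretreated 1 hr with compounds (up to 57.5 uM final), then stimulated with LPS (250 ng/mL final) plus ATP (1.25 mM final); secreted IL-1B measured by AlphaLISA after 16 hr, decreased signal indicating inhibition.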
RORg inh – inhibitors of mouse ROR gamma transcriptional activity; P51450; Drosophila S2 Gal4-RORgamma UAS-luciferase reporter, 20 h; Potency, µM (doses to about 53.6 µM), for the others: at the highest dose activity change, negative = inhibition, usual class: inhibitors; actives 5.4% (n = 310,000); further: potency means the concentration at half of the fitted maximal effect; nearly all actives have a fitted effect of over 60% in size
Target sequence (P51450 whole entry, looked up, the tested form may be a part): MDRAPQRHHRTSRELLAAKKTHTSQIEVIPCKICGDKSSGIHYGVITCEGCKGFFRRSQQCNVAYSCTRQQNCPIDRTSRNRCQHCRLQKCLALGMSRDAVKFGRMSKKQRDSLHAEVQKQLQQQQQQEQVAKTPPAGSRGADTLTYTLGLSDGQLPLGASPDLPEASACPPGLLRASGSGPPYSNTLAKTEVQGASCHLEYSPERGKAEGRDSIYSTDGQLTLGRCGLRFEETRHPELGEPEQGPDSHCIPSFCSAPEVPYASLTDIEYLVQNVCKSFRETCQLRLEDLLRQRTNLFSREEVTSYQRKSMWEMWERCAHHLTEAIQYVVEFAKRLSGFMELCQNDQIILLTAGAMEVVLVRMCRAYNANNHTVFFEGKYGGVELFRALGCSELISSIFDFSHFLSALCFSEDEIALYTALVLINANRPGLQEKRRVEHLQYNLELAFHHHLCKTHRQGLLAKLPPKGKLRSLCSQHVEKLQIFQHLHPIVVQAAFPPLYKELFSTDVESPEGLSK
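Stable Schneider cell line, Gal4 DNA-binding domain fused to ROR gamma, UAS-luciferase. Cmpd 1 hr RT → CuSO4 700 uM final → 20 hr RT → luciferase reagent 10 min → luminescence.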
DT40 TDP1 no CPT – qHTS for Inhibitors of human tyrosyl-DNA phosphodiesterase 1 (TDP1): qHTS in cells in absence of CPT. DT40 Tdp1-/- hTDP1 cells, no CPT, ATP luminescence, 48 h. Potency, µM (top dose mostly 46.2 µM), for the others: at the highest dose activity change, negative = growth inhibition, hits mostly inhibitors. actives 15% (n = 420,000); further: potency means the concentration at half of the fitted maximal effect; nearly all actives have a fitted effect of over 55% in size
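Cells were dispensed at 400 per well, compounds added by pin tool, plates incubated ≥48 hr at 37 °C, then CellTiter-Glo added for 30 min at room temperature before luminescence reading. Line: DT40 Tdp1-/- complemented with hTDP1; camptothecin omitted.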
Active calls of the source: *; ? = inconclusive; · = no result shown. Unless noted, the call rests on the fitted dose curve; in most records, active means well fitted curve in the direction sought with a large enough effect; inconclusive means small, poorly fitted or top-dose-only effect, or another doubt; inactive means no such curve, though single readings can be large; an effect the other way counts as inactive or inconclusive. On the % scale 0 is the no-effect control and ±100 the full control effect.

SMILES	ELG1 repair inh	VP16 counter	TDP1 cell CPT	IL1B secr inh	RORg inh	DT40 TDP1 no CPT
COc1ccc(C(=O)N=c2sc3ccccc3n2C)cc1OC	?	-6%	?	1	16%	15µM*
Cn1c(SCn2nnc3ccccc3c2=O)nc2ccccc2c1=O	-6%	10%	·	·	7%	·
CCCn1nc([N+](=O)[O-])c(C(C#N)c2nc3ccccc3o2)c(Cl)c1=O (stereo not drawn)	-5%	?	?	-82*	-26%	-25%
Cc1ccc(-c2c[n+](CC(=O)Nc3cc(=O)n(C)c(=O)n3C)c3n2CCC3)cc1	?	-11%	?	0	-23%	15µM*
Cc1ccc(OCc2nc3ccccc3n2CC(C)C)cc1	·	·	?	·	·	23µM*
CCN(CC)C(=O)C1CCN(S(=O)(=O)c2ccc3c(c2)CCCN3C(=O)C2CCC2)CC1	23µM*	-5%	7.3µM*	43	19%	?
Cc1ccc(NC(=S)N(Cc2cccs2)Cc2cc3cc(C)cc(C)c3[nH]c2=O)cc1	?	-14%	?	-6	-28%	?
CCOc1ccc(OCc2ccc(C(=O)N3CCCC3)o2)cc1	12%	-30%	?	2	2.5µM*	?
CN(C(=O)c1ccc2c(c1)N(Cc1ccccc1F)C(=O)c1ccccc1S2(=O)=O)C1CCCCC1	·	·	?	·	·	23µM*
COc1cc(Cl)c(C)cc1NC(=O)c1ccccc1-n1cnnn1	0%	·	?	7	·	?
Cc1ccc(/C=N/NC(=O)c2cc3c(ccc4ccccc43)o2)cc1[N+](=O)[O-]	8%	3%	26µM*	-17	-4%	?
O=C(N/N=C/c1cccnc1)c1cc(-c2cccs2)nc2ccccc12	?	4%	?	30	21%	16µM*
Oc1ccccc1N1CCN(CC(O)COC2CCCc3ccccc32)CC1 (stereo not drawn)	-19%	2%	?	0	-7%	?
O=S1(=O)N[C@@H](Cc2ccccc2)COc2cc(N3CCC[C@H]3CO)ccc21	·	·	?	3	·	?
O=S1c2ccccc2Sc2ccccc21	·	·	-10%	10	·	-7%
CCC1CCCCN1CCCNC(=O)c1ccc2c(c1)NC(=O)CS2 (stereo not drawn)	?	-6%	12%	0	-11%	6%
O=C(N/N=C/c1c(O)n(-c2ccc(Cl)cn2)c(=O)c2ccccc12)C1CC1	-21%	7.9µM*	?	47	5.6µM*	?
CCN(CC)C(=O)C1=C(C)N(CCC2=CCCCC2)C(=O)C(CC(=O)NC2CCCC2)C1 (stereo not drawn)	·	·	1%	10	·	-27%
O=C1N/C(=N/O)S/C1=C/c1cccnc1	21%	6%	-16%	-10	-11%	19%
CN(C)CCNc1nc(Oc2ccccc2)c2sccc2n1	·	·	-5%	-11	·	-17%
CCOC(=O)C1CCN(Cc2nc3ccc(Cl)cc3n2CCO)CC1	-5%	2%	21µM*	-25	-8%	?
CC(C)C[C@@H](CN1CCCC1CN1C(=S)NC[C@@H]1Cc1ccccc1)N1C[C@H](Cc2ccccc2)N(CC2CCCCCC2)C1=S (stereo partly drawn)	·	·	10µM*	42	·	?
COc1ccc(C(=O)c2c(C)c3ccccc3n2CC(O)CNC(C)C)cc1 (stereo not drawn)	-24%	20µM*	?	?	7.9µM*	23µM*
